In PubChem BioAssay (EPA / NIEHS):
Results filed as inconclusive are left out. Activity calls are given as the source filed them. The calls were made as follows: active = hit-call score of the fitted dose curve at least 0.9, where 1 is the maximum; inconclusive = response in the unintended direction; inactive = score below 0.9.

Each compound was assayed against Glucocorticoid receptor (Homo sapiens) (UniProt P04150) (assay: ATG_GR_TRANS: Attagene TRANS-FACTORIAL HepG2 Assay for human Glucocorticoid Receptor (GR) (AID 2282978;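 also: activators score as hits since higher reporter transcript over DMSO is fitted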)). Conditions: HepG2 Attagene TRANS GR reporter, mRNA transcription.
Sequence of Glucocorticoid receptor (Homo sapiens) (P04150 whole entry, looked up, the tested form may be a part): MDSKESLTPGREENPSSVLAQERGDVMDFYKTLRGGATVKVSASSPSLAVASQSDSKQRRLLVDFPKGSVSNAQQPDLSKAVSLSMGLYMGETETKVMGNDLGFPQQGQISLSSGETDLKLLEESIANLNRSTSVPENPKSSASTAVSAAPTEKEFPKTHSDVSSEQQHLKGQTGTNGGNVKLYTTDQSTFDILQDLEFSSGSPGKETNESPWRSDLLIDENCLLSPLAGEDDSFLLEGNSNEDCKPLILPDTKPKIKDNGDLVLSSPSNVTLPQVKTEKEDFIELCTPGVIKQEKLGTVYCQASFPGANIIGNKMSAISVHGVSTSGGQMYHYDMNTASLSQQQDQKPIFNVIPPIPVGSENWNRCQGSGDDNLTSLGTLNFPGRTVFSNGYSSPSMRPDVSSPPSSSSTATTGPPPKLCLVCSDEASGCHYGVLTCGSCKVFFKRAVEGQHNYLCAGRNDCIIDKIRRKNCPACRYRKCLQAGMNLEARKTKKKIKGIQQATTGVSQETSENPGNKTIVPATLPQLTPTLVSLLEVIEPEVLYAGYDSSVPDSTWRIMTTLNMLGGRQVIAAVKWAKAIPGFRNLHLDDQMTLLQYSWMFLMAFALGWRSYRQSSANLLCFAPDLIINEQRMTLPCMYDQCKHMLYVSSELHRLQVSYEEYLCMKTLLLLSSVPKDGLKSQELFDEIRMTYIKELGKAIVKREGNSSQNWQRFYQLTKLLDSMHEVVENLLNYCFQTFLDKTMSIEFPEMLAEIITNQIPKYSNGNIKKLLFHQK
Method in brief: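 Readout is reporter transcript from a chimeric GR-Gal4 acting on GAL4-UAS in transfected human HepG2 liver cells after 24 h exposure, quantified by RT-PCR and capillary electrophoresis. Activation fitted upward against DMSO.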
`O=C(O)c1cc(C(=O)O)cc([N+](=O)[O-])c1` was tested, and the outcome was “inactive”.
For `O=C(Nc1ccc([N+](=O)[O-])cc1)Nc1ccc([N+](=O)[O-])cc1` (tested in a mixture with another compound), the outcome was “inactive”.
With `OCC#CCO` the outcome was “inactive”.
With `CCC1(c2ccccc2)C(=O)NCNC1=O` the outcome was “inactive”.
In the case of `CC1=NN(c2ccc(S(=O)(=O)O)cc2)C(=O)C1`, the outcome is reported as “inactive”.
`CN(C)C(=O)Nc1ccc(Oc2ccc(Cl)cc2)cc1` was tested, and the outcome was “inactive”.
For `COc1cc(C(C)C)ccc1C`, the outcome was “inactive”.
For `CCCC(=O)c1ccccc1`, the outcome was “inactive”.
`C=C(C)[C@@H]1CC=C(C)C(=O)C1` was tested, and the outcome was “inactive”.
For `COc1cc(CCC(C)=O)ccc1O`, the outcome was “inactive”.
In the case of `CC[N+](C)(CC)CC`, the outcome is reported as “inactive”.
`C=Cc1ccncc1` was tested, and the outcome was “inactive”.
For `CSc1c(Cl)c(Cl)c(Cl)c(Cl)c1Cl`, the outcome was “inactive”.
`Clc1cc(Cl)c(-c2c(Cl)c(Cl)cc(Cl)c2Cl)cc1Cl` was tested, and the outcome was “inactive”.
`CCOC(=O)CN` was tested, and the outcome was “inactive”.
For `CCCCCCCCN1CCCC1=O`, the outcome was “inactive”.
With `CS(=O)(=O)c1ccc(Cl)cc1` the outcome was “inactive”.
For `O=C(c1ccccc1)C(O)c1ccccc1` (configuration not stated), the outcome was “inactive”.
In the case of `CCCCCCCCCCCCCC(=O)OCC(O)CO` (configuration not stated), the outcome is reported as “inactive”.
With `CCCCCCCCCCCCS(=O)(=O)Cl` the outcome was “inactive”.
With `CCCCCCC(C)(C)S` the outcome was “inactive”.
For `O=P(O)(O)O`, the outcome was “inactive”.
